Experimental data taken from the supplement of paper PMC12494721.
Structures can show the parent of a compound that is named as a salt.

test system: Clostridium sporogenes DSM 1664; test: fold change of Tryptamine concentration vs plate DMSO controls (fold change (ratio)); higher = more amine produced, active = hit call of the paper (significant change in both replicates, either direction); details: incubation time: 27 h, anaerobic, 37 °C;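 for the amine columns active = adjusted P below 0.05 in both replicates with a change the same way and a mean fold change under 0.8 or over 1.25; inactive = the rest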
How it was run: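 Using LC–triple-quadrupole MS with dynamic MRM, amines were quantified against external calibration curves and corrected for drift within each batch. Samples were whole anaerobic mGAM cultures of four gut strains, grown 27 h at 37 °C from OD 0.1 before 1:1 dilution, extracted with cold acetonitrile/methanol containing 0.1% formic acid and centrifuged. Compounds were present at 20 µM final (sweeteners at 50 µM final). The numbers are fold changes versus plate DMSO controls, each the mean of 2 biological replicates.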

Row | Compound | fold change of Tryptamine concentration
1 | CC(C)(C)NC[C@H](O)c1ccc(O)c(CO)c1 [Levalbuterol hydrochloride] (20 µM) | 0.99 (inactive)
2 | C[N+]1(CCCCC[N+]2(C)CCCC2)CCCC1 [Pentolinium bitartrate] (20 µM) | 1.08 (inactive)
3 | O=C1c2cccc(O)c2C(=O)c2c(O)cccc21 [Danthron] (20 µM) | 1.02 (inactive)
4 | O=C(N/N=C/c1ccc([N+](=O)[O-])o1)c1ccc(O)cc1 [Nifuroxazide] (20 µM) | 0.998 (inactive)
5 | COC(=O)Nc1nc2cc(Sc3ccccc3)ccc2[nH]1 [Fenbendazole] (20 µM) | 0.986 (inactive)
6 | CN(C)CCOC(c1ccccc1)c1ccccc1.Cn1c(=O)c2[nH]c(Cl)nc2n(C)c1=O [Dimenhydrinate] (20 µM) | 1.02 (inactive)
7 | CCc1ccc(C(=O)C(C)CN2CCCCC2)cc1 (centres undefined) [Eperisone Hydrochloride] (20 µM) | 1.04 (inactive)
8 | CC12CC3CC(C)(C1)CC(N)(C3)C2 [Memantine hydrochloride] (20 µM) | 1.03 (inactive)
9 | COc1ccc2[nH]cc(CCNC(C)=O)c2c1 [Melatonin] (20 µM) | 1.03 (inactive)
10 | CCC(=O)O[C@]1(C(=O)CCl)[C@@H](C)C[C@H]2[C@@H]3CCC4=CC(=O)C=C[C@]4(C)[C@@]3(F)[C@@H](O)C[C@@]21C [Clobetasol propionate] (20 µM) | 1.02 (inactive)
11 | CC[C@@H](CO)NCCN[C@@H](CC)CO [Ethambutol dihydrochloride] (20 µM) | 0.996 (inactive)
12 | CC(=O)CC(c1ccc([N+](=O)[O-])cc1)c1c(O)c2ccccc2oc1=O (centres undefined) [Acenocoumarol] (20 µM) | 0.94 (inactive)
13 | CCOC1O[C@H]([C@@H](COCc2ccccc2)OCc2ccccc2)[C@H](OCc2ccccc2)[C@H]1O (some centres undefined) [Tribenoside] (20 µM) | 0.969 (inactive)
14 | COc1ccc(C[C@@H]2c3cc(OC)c(OC)cc3CC[N@+]2(C)CCC(=O)OCCCCCOC(=O)CC[N@@+]2(C)CCc3cc(OC)c(OC)cc3[C@H]2Cc2ccc(OC)c(OC)c2)cc1OC [Cisatracurium besylate] (20 µM) | 1.05 (inactive)
15 | O=C1CN2Cc3c(ccc(Cl)c3Cl)N=C2N1 [Anagrelide] (20 µM) | 1.03 (inactive)
16 | Cc1c(C)c2c(c(C)c1O)CCC(C)(C(=O)O)O2 (centres undefined) [Trolox] (20 µM) | 0.995 (inactive)
17 | COc1cc(C(=O)NCc2ccc(OCCN(C)C)cc2)cc(OC)c1OC [Trimethobenzamide hydrochloride] (20 µM) | 1.12 (inactive)
18 | CC=CC(=O)N(CC)c1ccccc1C [Crotamiton] (20 µM) | 1.01 (inactive)
19 | CCOC(=O)C1=C(C)NC(C)=C(C(=O)OCC)C1c1ccccc1/C=C/C(=O)OC(C)(C)C [Lacidipine] (20 µM) | 0.849 (inactive)
20 | CCOC(=O)CC(=O)N1CCSC1COc1ccccc1OC (centres undefined) [Moguisteine] (20 µM) | 1.06 (inactive)

Row | Compound | fold change of Tryptamine concentration
21 | CC(=O)OCC(=O)NCCCOc1cccc(CN2CCCCC2)c1 [Roxatidine acetate hydrochloride] (20 µM) | 0.989 (inactive)
22 | Clc1ccc(C(Cn2ccnc2)OCc2csc3c(Cl)cccc23)c(Cl)c1 (centres undefined) [Sertaconazole nitrate] (20 µM) | 1.12 (inactive)
23 | CC[N+](C)(CC)CCOC(=O)C1c2ccccc2Oc2ccccc21 [Methantheline bromide] (20 µM) | 0.999 (inactive)
24 | CN1[C@@H]2CC[C@H]1C[C@@H](OC(c1ccccc1)c1ccccc1)C2 [Benztropine mesylate] (20 µM) | 1.03 (inactive)
25 | Nc1c(Br)cc(Br)cc1CN[C@H]1CC[C@H](O)CC1 [Ambroxol hydrochloride] (20 µM) | 1.04 (inactive)
26 | COCCCC/C(=N\OCCN)c1ccc(C(F)(F)F)cc1 [Fluvoxamine maleate] (20 µM) | 1.03 (inactive)
27 | Clc1ccc(COC(Cn2ccnc2)c2ccc(Cl)cc2Cl)c(Cl)c1 (centres undefined) [Miconazole] (20 µM) | 0.725 (active)
28 | CCCCCCCCCCCCCCCC[N+](C)(C)CCN(Cc1ccc(OC)cc1)c1ncccn1 [Thonzonium bromide] (20 µM) | 0.673 (active)
29 | CCCN(CCC)C(=O)C(CCC(=O)O)NC(=O)c1ccccc1 (centres undefined) [Proglumide] (20 µM) | 1.44 (active)
30 | CN(C)CCC(c1ccc(Br)cc1)c1ccccn1 (centres undefined) [Brompheniramine maleate] (20 µM) | 1.2 (inactive)
31 | c1coc(CNc2ncnc3[nH]cnc23)c1 [Kinetin] (20 µM) | 0.976 (inactive)
32 | C#C[C@]1(O)CC[C@H]2[C@@H]3CCC4=CC(=O)CC[C@@H]4[C@H]3CC[C@@]21C [Norethindrone] (20 µM) | 1.01 (inactive)
33 | Oc1ncnc2[nH]ncc12 [Allopurinol] (20 µM) | 1.04 (inactive)
34 | COc1ccc(CN(CCN(C)C)c2ccccn2)cc1 [Pyrilamine maleate] (20 µM) | 1.02 (inactive)
35 | CC(C)(C#N)c1cc(Cn2cncn2)cc(C(C)(C)C#N)c1 [Anastrozole] (20 µM) | 1.11 (inactive)
36 | COC1=CC(=O)C[C@@H](C)[C@]12Oc1c(Cl)c(OC)cc(OC)c1C2=O [Griseofulvin] (20 µM) | 1.03 (inactive)
37 | CC(C)(C)NCC(O)COc1cccc2c1CC(O)C(O)C2 (centres undefined) [Nadolol] (20 µM) | 1.08 (inactive)
38 | CC1=C(CC(=O)O)c2cc(F)ccc2/C1=C\c1ccc([S+](C)[O-])cc1 (centres undefined) [Sulindac] (20 µM) | 1.04 (inactive)
39 | O=C1NCN(c2ccccc2)C12CCN(CCCC(c1ccc(F)cc1)c1ccc(F)cc1)CC2 [Fluspirilene] (20 µM) | 0.959 (inactive)
